Results on eight molecules are retold here after PubChem BioAssay (Tox21).

Unmarked numbers belong to inactive results. Results filed as inconclusive are left out. Activity calls are given as the source filed them. Unless noted, calls come from the whole dose curve; as a rule, active = well fitted curve in the direction sought with a large enough effect in the repeat runs; inconclusive = weak or mixed curves; inactive = no such curve, though single readings can be large; an effect the other way counts as inactive or inconclusive.

Experiment [1] is described as follows: qHTS assay to identify small molecule antagonists of the estrogen related receptor (ERR) signaling pathway from Tox21 library - cell viability counter screen (AID 1224834). Note: nearly all actives have a fitted effect of over 30% in size. The method in brief:
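Counter screen run in ERR cells (2,000 cells/well): cells pre-incubated 6 h, then treated with compounds for 17.5 h at 37 C. Fluorescence was read 30 min after CellTiter-Fluor addition.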
(Quantitative high-throughput screening tests each substance at several concentrations.)

For experiment [2], the target named is Luciferin 4-monooxygenase (Photinus pyralis) (UniProt P08659). As to the kind of experiment: qHTS assay to identify small molecule inhibitors of firefly luciferase (AID 1224835). Note: nearly all actives have a fitted effect of over 25% in size. The method in brief:
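Biochemical qHTS: compounds run as interplate titrations against purified firefly enzyme, with D-luciferin and ATP each at its KM concentration. Light output recorded by CCD imaging.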

The nature of experiment [3]: qHTS assay to identify small molecule agonists of the constitutive androstane receptor (CAR) signaling pathway - cell viability counter screen (AID 1224836). Note: nearly all actives have a fitted effect of over 45% in size. The method in brief: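 Cells were seeded and incubated 4 hrs. Compounds were added across 15 concentrations together with PK11195 at 0.75 uM final. Plates were incubated 23 hrs at 37 C. CellTiter-Fluor was added and fluorescence measured.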

The nature of experiment [4]: qHTS assay to identify small molecule antagonists of the constitutive androstane receptor (CAR) signaling pathway - cell viability counter screen (AID 1224837). Note: nearly all actives have a fitted effect of over 45% in size. The method in brief: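 CITCO at 50 nM final was added alongside compounds (15 concentrations) to double-stable hCAR/CYP2B6-2.2kb HepG2 cells. Following 23 hr at 37 C, cell viability was quantified by CellTiter-Fluor fluorescence intensity.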

The target in experiment [5] is Nuclear receptor subfamily 1 group I member 3 (Homo sapiens) (UniProt Q14994). Description: qHTS assay to identify small molecule antagonists of the constitutive androstane receptor (CAR) signaling pathway (AID 1224838). Note: nearly all actives have a fitted effect of over 40% in size. The essentials:
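Inhibition of CITCO-driven (50 nM final) CYP2B6 reporter expression is measured in HepG2 cells stably carrying hCAR. Fifteen compound concentrations are applied for 24 h at 37 C, followed by luciferase luminescence.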

Experiment [6] in a line: qHTS assay to identify small molecule antagonists of the estrogen related receptor signaling pathway with the pleiotropic PPARgamma coactivator (PGC) from Tox21 10K library - cell viability counter screen (AID 1224840; active = well fitted cell-killing curve with a large enough effect in the repeat runs, not every such curve was filed as active; note: nearly all actives have a fitted effect of over 40% in size). The essentials: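 Readout: fluorescence intensity from CellTiter-Fluor after 30 min at 37 C/5% CO2. Preceded by 17.5 h treatment of PGC/ERR cells with DMSO-dissolved compounds, added 6 h post-seeding.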

Experiment [7] is described as follows: qHTS assay to identify small molecule agonists of the estrogen related receptor signaling pathway with the pleiotropic PPARgamma coactivator (PGC) from Tox21 10K library (AID 1224842). Note: nearly all actives have a fitted effect of over 15% in size. Note: potency is the fitted concentration of half-maximal effect. The method in brief: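 PGC/ERR reporter cell line, 2,000 cells per well, incubated 6 h at 37 C before 23 nL compound in DMSO was added. After 18 h at 37 C, One-Glo luminescence read following 30 min at room temperature.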

Experiment [8] in a line: qHTS assay to identify small molecule agonists of the hypoxia (HIF-1) signaling pathway - cell viability counter screen (AID 1224844; calls by dose curve; note: nearly all actives have a fitted effect of over 50% in size). The method in brief: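 In this counter screen, HRE-bla ME-180 cell viability after 17 hrs of compound exposure at 37C was read by CellTiter-Glo luminescence, multiplexed with the beta-lactamase reporter measurement.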
Experiment [9] is described as follows: qHTS assay to identify small molecule agonists of H2AX (AID 1224845; active = well fitted activation curve with a large enough effect in the signal ratio in the repeat runs, not every such curve was filed as active; the % refers to the signal ratio; note: potency is the fitted concentration of half-maximal effect). The essentials:
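Wild-type CHO-K1 cells, plated overnight, exposed 3hr at 37C to 15 concentrations (0.76% DMSO final). Lysed, then HTRF anti-pH2AX (S139) cryptate and anti-H2AX-d2 antibodies, 24 hr room temperature; 665/620 nm emission read.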

Experiment [10] is described as follows: qHTS assay to identify small molecule agonists of H2AX - cell viability counter screen (AID 1224847; calls by dose curve; note: top concentration of the series differs between compounds; nearly all actives have a fitted effect of over 30% in size). The essentials:
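Cytotoxicity counter screen in wild-type CHO-K1 cells: a 3 hr compound treatment at 37C across 15 concentrations, followed by CellTiter-Glo luminescence to gauge viable cells.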

The nature of experiment [11]: qHTS assay to identify small molecule antagonists of the estrogen related receptor (ERR) signaling pathway from Tox21 library (AID 1224848). Note: nearly all actives have a fitted effect of over 50% in size. The method in brief: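 Compounds dissolved in DMSO are pin-transferred onto ERR reporter cells (2,000 per well) that have settled for 6 h at 37 C. Plates then incubate 18 h at 37 C before ONE-Glo luciferase reagent and a luminescence read 30 min later.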

Experiment [12] is described as follows: qHTS assay to identify small molecule agonists of the estrogen related receptor (ERR) signaling pathway from Tox21 library (AID 1224849; calls by dose curve; note: nearly all actives have a fitted effect of over 15% in size). To be noted: ERR reporter cell line, ONE-Glo luciferase, 18 h; at 92.4 µM (top of the series) unless noted. The method in brief:
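Luciferase activity in ERR pathway reporter cells served as the agonist readout; exposure lasted 18 h at 37 C, with ONE-Glo detection after 30 min at room temperature.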

The nature of experiment [13]: qHTS RealTime-Glo MT Cell Viability Assay in HepG2 cells - 24 hour (AID 1224867). Note: nearly all actives have a fitted effect of over 50% in size. The method in brief: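 HepG2 cells (600/well) were dispensed with RealTime-Glo reagents, incubated 5 h at 37 °C, then treated with compounds in DMSO for up to 40 h. Nonlytic NanoLuc luminescence reflecting viable cells was read at each stated time point.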
A short description of experiment [14]: A CellTox Green Cytotoxicity Assay to monitor cytotoxicity in HEK293 cells - 0 hour (AID 1224869). Note: nearly all actives have a fitted effect of over 50% in size. The essentials:
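Real-time, in one plate: 600 HEK293 cells/well with dead-cell DNA dye, pinned compound after 5 h, 37 C incubation over 40 h; viable cells give no appreciable fluorescence.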

Experiment [15] is described as follows: qHTS RealTime-Glo MT Cell Viability Assay in HepG2 cells - 40 hour (AID 1224870). Note: nearly all actives have a fitted effect of over 50% in size. The essentials: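 HepG2 cells (600/well) mixed with RealTime-Glo MT reagent, settled 5 h at 37 C/5% CO2 before compound addition. Nonlytic NanoLuc luminescence from viable-cell prosubstrate reduction read repeatedly during 40 h treatment at 37 C.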
The nature of experiment [16]: qHTS assay to identify small molecule agonists of the hypoxia (HIF-1) signaling pathway (AID 1224846; active = well fitted activation curve with a large enough effect in the signal ratio in the repeat runs, not every such curve was filed as active; the % refers to the signal ratio). The method in brief:
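ME-180 HRE-bla reporter cells; compounds in DMSO, 17 h at 37C; read-out beta-lactamase via CCF4-AM FRET.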

Experiment [17] is described as follows: qHTS RealTime-Glo MT Cell Viability Assay in HEK293 cells - 32 hour (AID 1224868). The method in brief:
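HEK293 cells seeded with NanoLuc/prosubstrate reagent, rested 5 h at 37 C, then dosed and kept at 37 C up to 40 h. Nonlytic real-time luminescence from viable cells read at 0, 8, 16, 24, 32 and 40 h.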

A short description of experiment [18]: qHTS assay to identify small molecule antagonists of the estrogen related receptor signaling pathway with the pleiotropic PPARgamma coactivator (PGC) from Tox21 10K library (AID 1224841; call rule not given here). The method in brief: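 One-Glo luminescence, measured after half an hour at room temperature, quantified reporter output of PGC/ERR cells. These had been plated at 2,000 per well, incubated 6 h, dosed with compounds in DMSO, then kept 18 h at 37 C.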

Experiment [19] concerns the target Thyrotropin receptor (Homo sapiens) (UniProt P16473). As to the kind of experiment: qHTS assay to identify small molecule agonists of the thyroid stimulating hormone receptor (TSHR) signaling pathway (AID 1224843; calls by dose curve; note: nearly all actives have a fitted effect of over 45% in size). The essentials:
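HEK293/TSHR, 800 cells/well; cpd 30 min RT; add cAMP-d2 + anti-cAMP-cryptate, 1 h RT; fluorescence read on plate reader. 15-pt titration, n=3.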

Experiment [20] deals with Nuclear receptor subfamily 1 group I member 3 (Homo sapiens) (UniProt Q14994). Description: qHTS assay to identify small molecule agonists of the constitutive androstane receptor (CAR) signaling pathway (AID 1224839). Note: nearly all actives have a fitted effect of over 15% in size. The essentials: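 Cells were plated and incubated 4 hrs, then dosed with compounds at 15 concentrations. PK11195 was added to 0.75 uM final. After 24 hrs at 37 C, luciferase luminescence was measured.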
Chain of Nuclear receptor subfamily 1 group I member 3 (Homo sapiens) (Q14994 whole entry, looked up): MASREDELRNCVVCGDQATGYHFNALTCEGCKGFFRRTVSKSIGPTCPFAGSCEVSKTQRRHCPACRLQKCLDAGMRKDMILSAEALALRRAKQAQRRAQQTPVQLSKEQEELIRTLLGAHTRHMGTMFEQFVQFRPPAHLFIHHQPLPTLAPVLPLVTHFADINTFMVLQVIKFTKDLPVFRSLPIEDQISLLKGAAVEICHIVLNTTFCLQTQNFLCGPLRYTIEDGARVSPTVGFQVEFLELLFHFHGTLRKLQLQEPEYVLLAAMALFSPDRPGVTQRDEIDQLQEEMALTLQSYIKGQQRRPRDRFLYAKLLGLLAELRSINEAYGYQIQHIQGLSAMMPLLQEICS
% is set by controls: 0 for no effect and ±100 for the full control effect.

Chain of Thyrotropin receptor (Homo sapiens) (P16473 whole entry, looked up): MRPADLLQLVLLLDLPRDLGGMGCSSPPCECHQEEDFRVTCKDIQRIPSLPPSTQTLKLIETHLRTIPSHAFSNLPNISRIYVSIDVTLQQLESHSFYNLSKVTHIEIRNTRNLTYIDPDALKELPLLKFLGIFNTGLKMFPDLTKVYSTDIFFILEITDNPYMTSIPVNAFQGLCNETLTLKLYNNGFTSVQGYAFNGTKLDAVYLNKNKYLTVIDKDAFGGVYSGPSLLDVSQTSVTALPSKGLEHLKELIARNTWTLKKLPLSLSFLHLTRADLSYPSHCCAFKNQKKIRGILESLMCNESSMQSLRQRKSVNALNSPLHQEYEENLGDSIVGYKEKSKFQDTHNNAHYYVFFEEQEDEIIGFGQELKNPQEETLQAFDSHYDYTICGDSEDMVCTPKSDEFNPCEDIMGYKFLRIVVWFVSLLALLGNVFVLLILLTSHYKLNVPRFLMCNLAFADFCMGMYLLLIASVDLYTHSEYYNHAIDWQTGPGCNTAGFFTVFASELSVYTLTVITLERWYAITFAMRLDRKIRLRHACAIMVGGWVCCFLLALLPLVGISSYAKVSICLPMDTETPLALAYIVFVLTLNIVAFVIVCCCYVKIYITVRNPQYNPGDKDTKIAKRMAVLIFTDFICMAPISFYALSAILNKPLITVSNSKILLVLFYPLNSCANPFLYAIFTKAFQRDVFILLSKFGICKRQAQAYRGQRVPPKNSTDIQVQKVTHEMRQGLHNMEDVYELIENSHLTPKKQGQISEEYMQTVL
Chain of Luciferin 4-monooxygenase (Photinus pyralis) (P08659 whole entry, looked up): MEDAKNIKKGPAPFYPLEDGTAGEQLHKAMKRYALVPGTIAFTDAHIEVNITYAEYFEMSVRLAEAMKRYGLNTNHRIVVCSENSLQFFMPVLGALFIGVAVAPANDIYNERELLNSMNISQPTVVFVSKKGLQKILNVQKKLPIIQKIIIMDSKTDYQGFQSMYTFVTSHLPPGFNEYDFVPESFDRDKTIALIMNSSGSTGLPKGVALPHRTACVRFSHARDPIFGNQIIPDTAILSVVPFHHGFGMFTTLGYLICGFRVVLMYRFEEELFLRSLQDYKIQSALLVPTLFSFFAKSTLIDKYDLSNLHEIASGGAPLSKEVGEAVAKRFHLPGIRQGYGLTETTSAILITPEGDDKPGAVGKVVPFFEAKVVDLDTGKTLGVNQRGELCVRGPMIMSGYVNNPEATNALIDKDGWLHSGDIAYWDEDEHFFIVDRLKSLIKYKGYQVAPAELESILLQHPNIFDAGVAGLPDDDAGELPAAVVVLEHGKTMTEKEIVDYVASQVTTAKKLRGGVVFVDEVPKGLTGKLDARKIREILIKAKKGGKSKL

Take `CN(C)CCOc1ccccc1Cc1ccccc1`: the Potency entry in experiment [1], in [2], in experiment [3], in experiment [4], in experiment [5] and in experiment [6] was “inactive” each time. Also, the Potency result in experiment [7], in experiment [8], in [9], in [10], in [11] and in [13] was “inactive” in each case. Further, the Potency entry in experiment [14] and in experiment [15] was “inactive” each time. In experiment [12], the activity change, positive = activation was 6.12% [at 42.5 µM].
Regarding `CC1CN(c2ccccc2)NC1=O` (centres undefined), the Potency result in [1], in experiment [2], in [3], in [4], in experiment [5] and in experiment [6] was “inactive” each time. The Potency entry in experiment [8], in experiment [10], in experiment [17], in [14] and in experiment [15] was “inactive” throughout. Also, the call in experiment [16] was inactive.
As for `COC(=O)c1ccc2cc(C(=O)OC)ccc2c1`, the viability change, negative = cytotoxic was -1.01% [at 19 µM] in experiment [1], 6.04% [at 19 µM] in experiment [3] and 1.78% [at 19 µM] in [6]. Besides, the activity change, negative = inhibition in [2] is -7.06% [at 23.6 µM]. In addition, the activity change, negative = cytotoxicity in experiment [4] is -9.38% [at 19 µM]; in experiment [8] it was 1.66% [at 15.8 µM]; in [10] it was 2.5% [at 31.6 µM]; in experiment [13], 2.88% [at 15.8 µM]. For the same molecule, the activity, negative = inhibition in experiment [18] was 221% [at 19 µM]; in [11] it was 23.9% [at 19 µM]. In addition, the Potency in [7] was 4440 nM (active). In addition, the results for the activation in experiment [19] and in experiment [16] were 2.3% [at 19 µM] and -0.33% [at 15.8 µM], respectively. The activation (H2AX phosphorylation) in [9] is 0.148% [at 31.6 µM]. Besides, the activity change, negative = cytotoxic in [17] is -1.06% [at 15.8 µM]; in [15], -0.864% [at 15.8 µM]. For the same molecule, the cytotoxicity in experiment [14] is 2.02% [at 15.8 µM].
As to `CCN(CCCc1ccccc1)CCCc1ccccc1`, the Potency entry in experiment [1], in experiment [2], in [3], in experiment [4], in [6] and in experiment [7] was “inactive” in each case. In addition, the Potency entry in experiment [19], in experiment [8], in [9], in experiment [10], in experiment [11] and in experiment [13] was “inactive” throughout. The Potency result in experiment [14] was “inactive”. Further, in experiment [12], the activity change, positive = activation is -7.88% [at 42.5 µM].
As for `O=c1[nH]c(=O)n([C@H]2C[C@H](O)[C@@H](CO)O2)cc1C(F)(F)F`, the Potency entry in experiment [1], in [2], in [3], in [4], in [20] and in experiment [6] was “inactive” throughout. Moreover, the Potency result in experiment [18], in experiment [7], in experiment [8], in experiment [10], in experiment [13] and in experiment [17] was “inactive” each time. Further, the Potency result in [14] and in experiment [15] was “inactive” each time. Further, in experiment [9], the Potency is 196 nM (active). For the same molecule, the activity change, positive = activation in experiment [12] is -26.8% [at 42.5 µM].
In the case of `CCCCCCCCOC(=O)CCCCCCCCC(=O)OCCCCCCCC`, the Potency entry in experiment [1], in experiment [2], in experiment [3], in experiment [4], in experiment [20] and in experiment [6] was “inactive” each time. The Potency result in experiment [18], in [7], in experiment [8], in experiment [9], in [10] and in experiment [11] was “inactive” each time. In addition, the Potency entry in experiment [13], in experiment [17], in experiment [14] and in experiment [15] was “inactive” in each case. In addition, in experiment [16], the outcome was inactive. For the same molecule, the activity change, positive = activation in experiment [12] is 3.45%.
Regarding `C[C@@H]1CN(c2c(F)c(N)c3c(=O)c(C(=O)O)cn(C4CC4)c3c2F)C[C@H](C)N1`, the viability change, negative = cytotoxic in experiment [1] is -1.89% [at 19 µM]; in experiment [3] it was -2.59% [at 19 µM]; in [6], -4.64% [at 19 µM]. For the same molecule, the activity change, negative = inhibition in [2] is 0.766% [at 23.6 µM]. Also, the activity change, negative = cytotoxicity in experiment [4] is 0.653% [at 19 µM]; in experiment [8], -0.675% [at 15.8 µM]; in experiment [10] it was 2.57% [at 31.6 µM]; in experiment [13] it was 2.81% [at 15.8 µM]. Also, the values for the activation in experiment [19] and in experiment [16] were 4.51% [at 19 µM] and 0.203% [at 15.8 µM], respectively. For the same molecule, the activation (H2AX phosphorylation) in experiment [9] is 0.193% [at 31.6 µM]. For the same molecule, the activity change, negative = cytotoxic in experiment [17] was -1.37% [at 15.8 µM]. Moreover, the cytotoxicity in experiment [14] was 8.42% [at 15.8 µM].
With `CCCNC(C)(C)COC(=O)c1ccccc1`, the Potency result in [1], in experiment [2], in experiment [3], in experiment [4], in experiment [5] and in experiment [6] was “inactive” throughout. The Potency result in experiment [18], in experiment [7], in [19], in experiment [8], in experiment [9] and in [10] was “inactive” throughout. For the same molecule, the Potency result in [11], in [13], in experiment [17], in experiment [14] and in experiment [15] was “inactive” throughout. Further, in [16], the molecule was called inactive. Further, the activity change, positive = activation in experiment [12] was 5.73% [at 42.5 µM].
